Bioassay records deposited in PubChem by several laboratories.
An excerpt weighted towards active compounds, which were near 0.78% of everything screened.
BJeLR lethal: BJeLR cell viability loss | BJeLR (HRASV12) viability, CellTiter-Glo ATP luminescence, 48 h | inhibition, % (test concentration not listed) | hit rate 0.17% among 300,000; in the data active = inhibition above about 50%
PriA SSB inh: blocks PriA binding to SSB C-terminal tail | AlphaScreen SSBct-PriA binding, biotinylated peptide | inhibition, % at 33 µM | hit rate 0.6% among 430,000 | AID 1272365; in the data active = inhibition mostly above about 37%, no sharp cut-off; inactive = mostly below about 20%;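 also: plate controls were negative control peptide for no effect and reference peptide for full effect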
SARS 3CLpro inh: SARS-CoV 3CLpro protease inhibition; P0C6X7; recombinant SARS-CoV 3CLpro, quenched FRET peptide cleavage; inhibition, % at 6 µM; hit rate 0.14% among 290,000; AID 1706; in the data active = inhibition above about 12%
An asterisk follows results filed as active.

What do the screens show for `Cc1ccc([N+](=O)[O-])cc1NC(=O)CCN1C(=O)c2ccccc2S1(=O)=O`?
PriA SSB inh: -1

Results for CCn1c(O)c(C=NNC(=O)c2ccncc2)c(=O)[nH]c1=S ?
PriA SSB inh: -5

How did CCn1ccnc1CO do in these assays?
PriA SSB inh: -10

What do the screens show for `Cc1cccc2sc(N(CCCn3ccnc3)C(=O)c3ccc(Cl)s3)nc12`?
PriA SSB inh: 21

What do the screens show for `Cc1ccc2nc[nH]c2c1`?
PriA SSB inh: 7

What do the screens show for `NC(=O)C1Cc2ccccc2N1` (stereo unspecified)?
PriA SSB inh: 18

Results for CSc1cccc(C(=O)N(Cc2cccnc2)c2nc3ccc(S(C)(=O)=O)cc3s2)c1 ?
PriA SSB inh: 0

Results for Cc1ccc(-n2ccnc2N2CCN(C(=O)CCCc3ccccc3)CC2)cc1 ?
PriA SSB inh: 32

What do the screens show for `COc1ccc(OCC(=O)NCCc2ccc3c(c2)CCCN3C)cc1`?
PriA SSB inh: 71

What do the screens show for `CCC(C)Nc1nc(-c2c[nH]c3ccccc23)cs1` (stereo unspecified)?
BJeLR lethal: 0; PriA SSB inh: 37; SARS 3CLpro inh: -26

How did CCN(CC)c1ccc(/C=C2\C(=O)c3ccc(C(=O)O)cc3C2=O)cc1 do in these assays?
PriA SSB inh: 0; SARS 3CLpro inh: -5

Results for O=C(Cn1c(=O)oc2ccc(Cl)cc21)N1CCCc2ccccc21 ?
PriA SSB inh: -10

What do the screens show for `Cc1ccc(OCc2nc(C#N)c(N3CCN(Cc4ccccc4)CC3)o2)cc1`?
BJeLR lethal: -7; PriA SSB inh: -6; SARS 3CLpro inh: 0

How did COCCCNC(=S)NNC(=O)c1ccccn1 do in these assays?
BJeLR lethal: -2; PriA SSB inh: 82*; SARS 3CLpro inh: 2

What do the screens show for `COc1ccc(NC(=O)CSc2ccc(-c3ccccn3)nn2)cc1OC`?
BJeLR lethal: 16; PriA SSB inh: 72*; SARS 3CLpro inh: 10

How did COc1ccc(C(=O)CN2CCCCC2)cc1 do in these assays?
PriA SSB inh: 47*; SARS 3CLpro inh: -1

How did COc1ccccc1-c1sc2cc3c(cc2c1-c1ccc(OCCN2CCCCC2)cc1)OCO3 do in these assays?
PriA SSB inh: 14

Results for CCOC(=O)c1c(C)oc2c1c1c(c3ccccc32)OCN(Cc2cccnc2)C1 ?
PriA SSB inh: -2; SARS 3CLpro inh: -1

Results for O=C1/C(=C/c2ccncc2)Oc2c1ccc1c2CN(Cc2c(F)cccc2Cl)CO1 ?
PriA SSB inh: -10

What do the screens show for `Cc1ccc(C[n+]2c(-c3ccc(C)cc3)cc(-c3ccc(C)cc3)cc2-c2ccc(C)cc2)cc1`?
BJeLR lethal: 60*; PriA SSB inh: 10

What do the screens show for `CC1CCN(CC2CCC(=O)N2C)CC1` (stereo unspecified)?
PriA SSB inh: -4

What do the screens show for `Fc1ccc2c(c1)C(c1ccc(N3CCOCC3)cc1)=NNC(c1cccs1)=N2`?
BJeLR lethal: 2; PriA SSB inh: 40*; SARS 3CLpro inh: -1

What do the screens show for `Cn1c(/C=C/c2ccccc2)nc2ccccc2c1=O`?
BJeLR lethal: 7; PriA SSB inh: -6; SARS 3CLpro inh: 6

How did O=C(Nc1cc(C(F)(F)F)ccc1Cl)c1cc(Cl)sc1Cl do in these assays?
PriA SSB inh: -6

How did Clc1ccccc1Nc1nnc(-c2ccncc2)s1 do in these assays?
BJeLR lethal: 85*; PriA SSB inh: -4; SARS 3CLpro inh: 0

What do the screens show for `NC(=O)c1sccc1S(=O)(=O)N1CCN(c2ccccc2F)CC1`?
PriA SSB inh: -9

What do the screens show for `CC(Oc1ccc(Cl)cc1Cl)C(=O)NCCn1nc(-c2cccs2)ccc1=O` (stereo unspecified)?
PriA SSB inh: -1

Results for COC(=O)c1ccc(CN2C(=O)c3ccccc3C2=O)cc1 ?
BJeLR lethal: 0; PriA SSB inh: -1; SARS 3CLpro inh: 0

What do the screens show for `Oc1ccccc1-[n+]1c(-c2ccccc2)cc(-c2ccccc2)cc1-c1ccccc1`?
BJeLR lethal: 10; PriA SSB inh: 18

Results for COCCN1CCCc2ccc(NS(=O)(=O)c3ccc(OCC(C)C)cc3)cc21 ?
PriA SSB inh: 39*

Results for N=C1SC(c2ccccc2)C(=O)N1c1nccs1 (stereo unspecified) ?
PriA SSB inh: -13

How did CC(C)(C)NC(=O)NCC(c1ccsc1)N1CCc2ccccc2C1 (stereo unspecified) do in these assays?
PriA SSB inh: -1

What do the screens show for `O=C(c1cc(-c2ccccc2)n[nH]1)N1CCC(N2CCC[C@@H]2COCc2ccccc2)CC1`?
PriA SSB inh: -2

How did CCSc1nnc(NC(=O)c2ccccn2)s1 do in these assays?
BJeLR lethal: 19; PriA SSB inh: 86*; SARS 3CLpro inh: 2

Results for Cc1nc(C(=O)Nc2nc(-c3ccccn3)cs2)c(C(C)C)s1 ?
PriA SSB inh: 68*

What do the screens show for `O=C(NCCC1=CCCCC1)C1COCC(=O)N1Cc1ccccc1` (stereo unspecified)?
PriA SSB inh: -2

Results for O=C(NCCN1Cc2cc(Cl)ccc2OCC1=O)c1n[nH]c2c1CCCC2 ?
PriA SSB inh: -5

What do the screens show for `COC1(C)CC2C(CC1OC(=O)c1cc([N+](=O)[O-])cc([N+](=O)[O-])c1)C2(C)C` (stereo unspecified)?
BJeLR lethal: -1; PriA SSB inh: 74*; SARS 3CLpro inh: 3

What do the screens show for `CCOCCCNC(=O)c1cc2c(s1)-c1ccccc1SC2`?
BJeLR lethal: 5; PriA SSB inh: -7; SARS 3CLpro inh: 1

What do the screens show for `CCCN1CCCc2cc(CCNS(=O)(=O)Cc3ccc(F)cc3)ccc21`?
PriA SSB inh: 77*

Results for C=CCNC(=S)NN=Cc1cn(-c2ccccc2)nc1-c1ccc(OC)cc1 ?
PriA SSB inh: -2

What do the screens show for `CCOc1ccc(-c2ccc(N3CCN(C(=O)Nc4ccc(F)c(F)c4)CC3)nn2)cc1`?
PriA SSB inh: -5

How did O=[N+]([O-])c1cc(CN2CCN(c3cccc(C(F)(F)F)c3)CC2)c2cccnc2c1O do in these assays?
BJeLR lethal: 8; PriA SSB inh: 90*; SARS 3CLpro inh: -1

Results for COc1ccc(NC(C)=O)cc1NC(=O)CCCn1nc(-c2ccco2)ccc1=O ?
PriA SSB inh: -11

Results for CSc1ccc(CN2CC(c3nc(-c4cccs4)no3)C2)cc1 ?
PriA SSB inh: 5

What do the screens show for `O=C(CN1CCCc2ccccc21)N/N=C/c1ccccc1`?
BJeLR lethal: -15; SARS 3CLpro inh: 1

What do the screens show for `O=C(O)c1ccc(Nc2cc(Cl)c3nonc3c2[N+](=O)[O-])cc1`?
BJeLR lethal: 0; PriA SSB inh: 5; SARS 3CLpro inh: 6

How did O=[N+]([O-])c1ccc(O)c(C=Nc2cccc3ncccc23)c1 do in these assays?
BJeLR lethal: -2; PriA SSB inh: 68*; SARS 3CLpro inh: -1

Results for CCC(=O)NCc1cc(-c2nn(C)c(=O)c3ccccc23)ccc1C ?
BJeLR lethal: 8; PriA SSB inh: -15; SARS 3CLpro inh: 7

Results for COc1cccc(NS(=O)(=O)c2ccc(-c3ccc(C)cc3)cc2)c1 ?
PriA SSB inh: -7

Results for COc1ccc(N/C(C)=C/C(=S)Nc2ccccc2)cc1 ?
BJeLR lethal: -14; PriA SSB inh: 43*; SARS 3CLpro inh: 5

How did C[C@H](NC(=O)c1ccccc1)C(=O)Nc1nc(-c2ccccn2)cs1 do in these assays?
BJeLR lethal: -19; PriA SSB inh: 62*; SARS 3CLpro inh: -1

What do the screens show for `CCC(C)n1c(NC(=O)c2ccccc2)c(C#N)c2nc3ccccc3nc21` (stereo unspecified)?
BJeLR lethal: -7; PriA SSB inh: 58*; SARS 3CLpro inh: -3

What do the screens show for `O=C(NCc1cc(-c2ccco2)on1)c1ccc(Br)o1`?
PriA SSB inh: 39*
